Where “and” joins values, the source holds several entries; their conditions need not be identical. Equal values may be shown once. In all, about 5,500 compounds went through this assay and about 2,000 (36%) were called active. Roughly 18% stayed inconclusive and do not appear here. Rule as the data show it: active = normalized growth mostly below about 0.91 (no sharp cut-off); inconclusive = no clear call, values can overlap the other calls; inactive = mostly above about 0.92. Some of the results follow.
Assay: chemical genetic growth profiling, strain panel (AID 1159580);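 also: tested at 20 µM; growth read once vehicle control cultures reached saturation at 30 °C; 1 = growth at the plate median or of vehicle wells; lower values mean less growth of the strain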
Conditions: S. cerevisiae deletion strains, growth OD

Measured: normalized growth

CN1C2CCC1CC(OC(c1ccccc1)c1ccccc1N)C2 (stereo unspecified)
inactive: locus YAL013W, strain DEP1, stronger effect = lower value 0.993 | locus YAL021C, strain ccr4, stronger effect = lower value 0.985 | locus YAL026C, strain drs2, stronger effect = lower value 1.01 | locus YAL030W, strain snc1, stronger effect = lower value 0.994 | locus YAL040C, strain CLN3, stronger effect = lower value 1.01 | locus YBL061C, strain skt5, stronger effect = lower value 0.995 | locus YBR009C, strain hhf1, stronger effect = lower value 0.998 | locus YBR021W, strain FUR4, stronger effect = lower value 0.993 | locus YBR023C, strain chs3, stronger effect = lower value 0.989 | locus YBR171W, strain sec66, stronger effect = lower value 1 | locus YBR229C, strain ROT2, stronger effect = lower value 0.998 | locus YBR231C, strain swc5, stronger effect = lower value 1 | locus YBR279W, strain paf1, stronger effect = lower value 1 | locus YCL011C, strain gbp2, stronger effect = lower value 1 | locus YCL016C, strain dcc1, stronger effect = lower value 0.994 | locus YCL029C, strain bik1, stronger effect = lower value 1.03 | locus YCL061C, strain MRC1 (second series), stronger effect = lower value 1 | locus YCL061C, strain MRC1, stronger effect = lower value 0.997 | locus YCL069W, strain vba3, stronger effect = lower value 1 | locus YCR088W, strain abp1, stronger effect = lower value 0.997 | locus YDL005C, strain med2, stronger effect = lower value 0.99 | locus YDL035C, strain GPR1, stronger effect = lower value 1.01 | locus YDL040C, strain nat1, stronger effect = lower value 0.991 | locus YDL074C, strain BRE1, stronger effect = lower value 1 | locus YDL101C, strain DUN1, stronger effect = lower value 1.01 | locus YDL134C, strain PPH21, stronger effect = lower value 1.01 | locus YDL185W, strain tfp1, stronger effect = lower value 1.01 | locus YDL192W, strain arf1, stronger effect = lower value 1.02 | locus YDR001C, strain nth1, stronger effect = lower value 1.01 | locus YDR069C, strain doa4, stronger effect = lower value 1 | locus YDR101C, strain arx1, stronger effect = lower value 1.01 | locus YDR137W, strain rgp1, stronger effect = lower value 0.98 | locus YDR150W, strain NUM1, stronger effect = lower value 1.01 | locus YDR159W, strain sac3, stronger effect = lower value 1 | locus YDR162C, strain NBP2, stronger effect = lower value 1 | locus YDR195W, strain ref2 0.976 | locus YDR297W, strain sur2, stronger effect = lower value 1.01 | locus YDR318W, strain mcm21, stronger effect = lower value 1.01 | locus YDR334W, strain swr1, stronger effect = lower value 1 | locus YDR335W, strain msn5, stronger effect = lower value 0.996 | locus YDR363W, strain ESC2, stronger effect = lower value 0.962 | locus YDR388W, stronger effect = lower value 1.01 | locus YDR392W, strain spt3, stronger effect = lower value 1.01 | locus YDR502C, strain sam2, stronger effect = lower value 1.01 | locus YEL003W, strain gim4, stronger effect = lower value 1.01 | locus YEL037C, strain rad23, stronger effect = lower value 1 | locus YEL061C, strain CIN8 (second series), stronger effect = lower value 1.03 | locus YEL061C, strain CIN8, stronger effect = lower value 1 | locus YER002W, strain NOP16, stronger effect = lower value 1 | locus YER015W, strain faa2, stronger effect = lower value 0.987 | locus YER016W, strain bim1, stronger effect = lower value 0.991 | locus YER110C, stronger effect = lower value 1.01 | locus YER111C, strain swi4, stronger effect = lower value 0.989 | locus YER155C, strain BEM2 (second series), stronger effect = lower value 0.988 | locus YER155C, strain BEM2, stronger effect = lower value 0.996 | locus YER167W, strain BCK2, stronger effect = lower value 1.02 | locus YFR010W, strain ubp6, stronger effect = lower value 0.996 | locus YGL078C, strain dbp3, stronger effect = lower value 1.01 | locus YGL086W, strain mad1, stronger effect = lower value 1.01 | locus YGL167C, strain pmr1, stronger effect = lower value 0.999 | locus YGL173C, strain kem1, stronger effect = lower value 0.999 | locus YGL227W, strain vid30, stronger effect = lower value 0.991 | locus YGL240W, strain doc1, stronger effect = lower value 0.997 | locus YGL248W, strain PDE1, stronger effect = lower value 1.01 | locus YGL253W, strain hxk2, stronger effect = lower value 0.998 | locus YGR078C, strain PAC10, stronger effect = lower value 1.01 | locus YGR135W, strain pre9, stronger effect = lower value 1.01 | locus YGR229C, strain SMI1, stronger effect = lower value 0.992 | locus YGR252W, strain gcn5, stronger effect = lower value 1 | locus YHR013C, strain ard1, stronger effect = lower value 0.979 | locus YHR027C, strain rpn1, stronger effect = lower value 0.999 | locus YHR030C, strain SLT2, stronger effect = lower value 1.01 and 0.978 | locus YHR079C, strain IRE1 (second series), stronger effect = lower value 1.01 | locus YHR079C, strain IRE1, stronger effect = lower value 0.991 | locus YHR094C, strain hxt1, stronger effect = lower value 1.01 | locus YHR129C, strain ARP1, stronger effect = lower value 1.01 | locus YHR142W, strain chs7, stronger effect = lower value 1 | locus YHR200W, strain rpn10, stronger effect = lower value 1.02 | locus YIL066C, strain RNR3, stronger effect = lower value 0.994 | locus YIL073C, strain SPO22, stronger effect = lower value 1.05 | locus YIL125W, strain kgd1, stronger effect = lower value 1 | locus YIR030C, strain dcg1, stronger effect = lower value 1.01 | locus YJL092W, strain hpr5, stronger effect = lower value 1.01 | locus YJL095W, strain BCK1 (second series), stronger effect = lower value 1.01 | locus YJL095W, strain BCK1, stronger effect = lower value 1 and 0.969 | locus YJL115W, strain asf1, stronger effect = lower value 0.997 | locus YJL129C, strain trk1, stronger effect = lower value 1.01 | locus YJL134W, strain LCB3, stronger effect = lower value 1.01 | locus YJL154C, strain vps35, stronger effect = lower value 1 | locus YJL164C, strain tpk1, stronger effect = lower value 1 | locus YJL166W, strain qcr8, stronger effect = lower value 1.02 | locus YJL168C, strain set2, stronger effect = lower value 1.01 | locus YJL187C, strain SWE1 (second series), stronger effect = lower value 1.01 | locus YJL187C, strain SWE1, stronger effect = lower value 0.998 | locus YJR043C, strain POL32, stronger effect = lower value 1.02 | locus YJR066W, strain TOR1, stronger effect = lower value 0.926
